The text below walks through data of PubChem BioAssay (NCATS).

Each structure is given as a SMILES string. Inconclusive results are not listed. The source made the active and inactive calls. Calls follow the shape of the dose curve; as a rule, active = well fitted inhibition curve with a large enough effect; inconclusive = small, poorly fitted or top-dose-only effect; inactive = no such curve, though single readings can be large or run the other way.

In this test the target is Retinaldehyde dehydrogenase 3 (Homo sapiens) (UniProt P47895). The experiment in a line: qHTS for Inhibitors of the Aldehyde Dehydrogenase Family (ALDH1A3) Primary screen (AID 2061315).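 Also: plate controls were DMSO vehicle for no effect and reference inhibitor for full effect.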 The conditions noted are these: ALDH inhibition qHTS; series mostly up to 56 µM; activity change, negative = inhibition: at the top concentration. (Quantitative high-throughput screening tests each substance at several concentrations.)
As to `CCn1c(=O)n([C@H]2CCCN(c3nccc(-c4cc5ccccc5o4)n3)C2)c2ccccc21`, the “activity change, negative = inhibition” value is -1.74% (inactive). Regarding `COCc1c(Cl)ccc2c1CC[C@H]2c1ncc[nH]1`, the “activity change, negative = inhibition” value was 6.09% (inactive). Same read-out and setting: in the case of `CN(C)[C@@H]1CCc2[nH]c3ccc(NC(=O)c4ccc(F)cc4)cc3c2C1` it was -22.2% (inactive); in that of `O=C(COc1ccc(Cl)cc1)NC1CCC(NC(=O)COc2ccc(Cl)cc2)CC1` (configuration not stated), -12.8% (inactive). Turning to `Cc1ccc(NC(=O)C(=O)NC2CC(C)(C)NC(C)(C)C2)cc1`, the “activity change, negative = inhibition” value was 5.95% (inactive). Same read-out and setting: in the case of `CC1(C)CCC(C)(C)c2cc(C#Cc3ccc(C(=O)O)cc3)ccc21` it was -14% (inactive). On to `CCn1c2ccccc2c2cc(CNC)ccc21`, for which the Potency result is “inactive”. With `COC1CCN(c2cccc(-c3cc(NC(C)=O)nc(-n4nc(C)cc4C)n3)n2)CC1`, the “activity change, negative = inhibition” value was 26.6% (inactive).

For the molecule `FC(F)(F)c1nnc2c(Sc3ccccc3)nc3ccc(Cl)cc3n12`, the “activity change, negative = inhibition” value is 6.71% (inactive). Take `COc1ccccc1N1CCN(c2ncnc3n[nH]c(Br)c23)CC1`: the “activity change, negative = inhibition” value is 4.5% (inactive). On the same count and under the same terms, then `COc1cc(C(=O)NCC2(N(C)C)CCCC2)cc(OC)c1OCc1ccccc1`, with -11.7% (inactive); and `Cc1cc(OCCCS(C)(=O)=O)cc(C)c1-c1cccc(COc2ccc3c(c2)OCC3CC(=O)O)c1` (configuration not stated), with 16.4% (inactive).
